About 7,900 targets were measured; listed, in parts, are those with a hit and a random draw of the rest. About 0.6% of all pairs of compound and target were hits. Unmarked numbers belong to inactive results.

UniProt Q99541, sequence (Q99541 whole entry, looked up): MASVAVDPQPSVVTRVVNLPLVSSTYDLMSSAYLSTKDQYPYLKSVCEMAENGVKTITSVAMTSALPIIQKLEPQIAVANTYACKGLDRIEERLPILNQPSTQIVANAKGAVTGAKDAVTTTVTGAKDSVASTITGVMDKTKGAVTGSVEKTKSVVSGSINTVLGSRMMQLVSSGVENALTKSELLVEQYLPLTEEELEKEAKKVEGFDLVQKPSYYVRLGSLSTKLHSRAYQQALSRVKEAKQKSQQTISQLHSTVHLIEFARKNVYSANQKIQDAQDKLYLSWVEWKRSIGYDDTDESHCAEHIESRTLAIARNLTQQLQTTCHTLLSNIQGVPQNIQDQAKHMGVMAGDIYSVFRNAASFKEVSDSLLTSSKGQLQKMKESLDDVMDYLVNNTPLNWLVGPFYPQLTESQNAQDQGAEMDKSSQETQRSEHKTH
UniProt Q15121, sequence (Q15121 whole entry, looked up): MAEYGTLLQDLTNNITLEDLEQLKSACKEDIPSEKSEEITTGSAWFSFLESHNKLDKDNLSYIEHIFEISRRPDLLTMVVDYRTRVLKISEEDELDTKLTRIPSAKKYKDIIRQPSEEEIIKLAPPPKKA
UniProt P15735, sequence (P15735 whole entry, looked up): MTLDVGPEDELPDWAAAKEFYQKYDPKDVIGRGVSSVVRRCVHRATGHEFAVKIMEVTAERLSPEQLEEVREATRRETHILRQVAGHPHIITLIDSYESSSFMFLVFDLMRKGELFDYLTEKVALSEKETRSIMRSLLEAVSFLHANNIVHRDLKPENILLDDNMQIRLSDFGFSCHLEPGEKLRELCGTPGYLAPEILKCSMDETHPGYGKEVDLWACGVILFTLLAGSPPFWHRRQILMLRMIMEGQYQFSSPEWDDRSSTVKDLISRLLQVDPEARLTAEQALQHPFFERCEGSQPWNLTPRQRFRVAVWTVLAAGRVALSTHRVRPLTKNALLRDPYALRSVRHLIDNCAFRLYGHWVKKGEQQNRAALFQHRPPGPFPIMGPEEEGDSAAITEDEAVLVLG
UniProt Q9UNM6, sequence (Q9UNM6 whole entry, looked up): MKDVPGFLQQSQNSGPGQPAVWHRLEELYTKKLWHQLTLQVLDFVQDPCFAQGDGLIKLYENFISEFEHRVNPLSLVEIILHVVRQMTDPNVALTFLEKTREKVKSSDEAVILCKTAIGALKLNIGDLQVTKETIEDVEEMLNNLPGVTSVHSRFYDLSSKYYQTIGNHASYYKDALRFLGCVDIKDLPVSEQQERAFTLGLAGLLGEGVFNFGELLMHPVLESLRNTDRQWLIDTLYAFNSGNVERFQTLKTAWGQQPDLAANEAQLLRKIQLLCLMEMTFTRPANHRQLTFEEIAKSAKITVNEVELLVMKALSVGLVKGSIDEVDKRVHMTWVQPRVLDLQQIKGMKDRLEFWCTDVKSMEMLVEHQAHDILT
UniProt O95613, sequence (O95613 whole entry, looked up): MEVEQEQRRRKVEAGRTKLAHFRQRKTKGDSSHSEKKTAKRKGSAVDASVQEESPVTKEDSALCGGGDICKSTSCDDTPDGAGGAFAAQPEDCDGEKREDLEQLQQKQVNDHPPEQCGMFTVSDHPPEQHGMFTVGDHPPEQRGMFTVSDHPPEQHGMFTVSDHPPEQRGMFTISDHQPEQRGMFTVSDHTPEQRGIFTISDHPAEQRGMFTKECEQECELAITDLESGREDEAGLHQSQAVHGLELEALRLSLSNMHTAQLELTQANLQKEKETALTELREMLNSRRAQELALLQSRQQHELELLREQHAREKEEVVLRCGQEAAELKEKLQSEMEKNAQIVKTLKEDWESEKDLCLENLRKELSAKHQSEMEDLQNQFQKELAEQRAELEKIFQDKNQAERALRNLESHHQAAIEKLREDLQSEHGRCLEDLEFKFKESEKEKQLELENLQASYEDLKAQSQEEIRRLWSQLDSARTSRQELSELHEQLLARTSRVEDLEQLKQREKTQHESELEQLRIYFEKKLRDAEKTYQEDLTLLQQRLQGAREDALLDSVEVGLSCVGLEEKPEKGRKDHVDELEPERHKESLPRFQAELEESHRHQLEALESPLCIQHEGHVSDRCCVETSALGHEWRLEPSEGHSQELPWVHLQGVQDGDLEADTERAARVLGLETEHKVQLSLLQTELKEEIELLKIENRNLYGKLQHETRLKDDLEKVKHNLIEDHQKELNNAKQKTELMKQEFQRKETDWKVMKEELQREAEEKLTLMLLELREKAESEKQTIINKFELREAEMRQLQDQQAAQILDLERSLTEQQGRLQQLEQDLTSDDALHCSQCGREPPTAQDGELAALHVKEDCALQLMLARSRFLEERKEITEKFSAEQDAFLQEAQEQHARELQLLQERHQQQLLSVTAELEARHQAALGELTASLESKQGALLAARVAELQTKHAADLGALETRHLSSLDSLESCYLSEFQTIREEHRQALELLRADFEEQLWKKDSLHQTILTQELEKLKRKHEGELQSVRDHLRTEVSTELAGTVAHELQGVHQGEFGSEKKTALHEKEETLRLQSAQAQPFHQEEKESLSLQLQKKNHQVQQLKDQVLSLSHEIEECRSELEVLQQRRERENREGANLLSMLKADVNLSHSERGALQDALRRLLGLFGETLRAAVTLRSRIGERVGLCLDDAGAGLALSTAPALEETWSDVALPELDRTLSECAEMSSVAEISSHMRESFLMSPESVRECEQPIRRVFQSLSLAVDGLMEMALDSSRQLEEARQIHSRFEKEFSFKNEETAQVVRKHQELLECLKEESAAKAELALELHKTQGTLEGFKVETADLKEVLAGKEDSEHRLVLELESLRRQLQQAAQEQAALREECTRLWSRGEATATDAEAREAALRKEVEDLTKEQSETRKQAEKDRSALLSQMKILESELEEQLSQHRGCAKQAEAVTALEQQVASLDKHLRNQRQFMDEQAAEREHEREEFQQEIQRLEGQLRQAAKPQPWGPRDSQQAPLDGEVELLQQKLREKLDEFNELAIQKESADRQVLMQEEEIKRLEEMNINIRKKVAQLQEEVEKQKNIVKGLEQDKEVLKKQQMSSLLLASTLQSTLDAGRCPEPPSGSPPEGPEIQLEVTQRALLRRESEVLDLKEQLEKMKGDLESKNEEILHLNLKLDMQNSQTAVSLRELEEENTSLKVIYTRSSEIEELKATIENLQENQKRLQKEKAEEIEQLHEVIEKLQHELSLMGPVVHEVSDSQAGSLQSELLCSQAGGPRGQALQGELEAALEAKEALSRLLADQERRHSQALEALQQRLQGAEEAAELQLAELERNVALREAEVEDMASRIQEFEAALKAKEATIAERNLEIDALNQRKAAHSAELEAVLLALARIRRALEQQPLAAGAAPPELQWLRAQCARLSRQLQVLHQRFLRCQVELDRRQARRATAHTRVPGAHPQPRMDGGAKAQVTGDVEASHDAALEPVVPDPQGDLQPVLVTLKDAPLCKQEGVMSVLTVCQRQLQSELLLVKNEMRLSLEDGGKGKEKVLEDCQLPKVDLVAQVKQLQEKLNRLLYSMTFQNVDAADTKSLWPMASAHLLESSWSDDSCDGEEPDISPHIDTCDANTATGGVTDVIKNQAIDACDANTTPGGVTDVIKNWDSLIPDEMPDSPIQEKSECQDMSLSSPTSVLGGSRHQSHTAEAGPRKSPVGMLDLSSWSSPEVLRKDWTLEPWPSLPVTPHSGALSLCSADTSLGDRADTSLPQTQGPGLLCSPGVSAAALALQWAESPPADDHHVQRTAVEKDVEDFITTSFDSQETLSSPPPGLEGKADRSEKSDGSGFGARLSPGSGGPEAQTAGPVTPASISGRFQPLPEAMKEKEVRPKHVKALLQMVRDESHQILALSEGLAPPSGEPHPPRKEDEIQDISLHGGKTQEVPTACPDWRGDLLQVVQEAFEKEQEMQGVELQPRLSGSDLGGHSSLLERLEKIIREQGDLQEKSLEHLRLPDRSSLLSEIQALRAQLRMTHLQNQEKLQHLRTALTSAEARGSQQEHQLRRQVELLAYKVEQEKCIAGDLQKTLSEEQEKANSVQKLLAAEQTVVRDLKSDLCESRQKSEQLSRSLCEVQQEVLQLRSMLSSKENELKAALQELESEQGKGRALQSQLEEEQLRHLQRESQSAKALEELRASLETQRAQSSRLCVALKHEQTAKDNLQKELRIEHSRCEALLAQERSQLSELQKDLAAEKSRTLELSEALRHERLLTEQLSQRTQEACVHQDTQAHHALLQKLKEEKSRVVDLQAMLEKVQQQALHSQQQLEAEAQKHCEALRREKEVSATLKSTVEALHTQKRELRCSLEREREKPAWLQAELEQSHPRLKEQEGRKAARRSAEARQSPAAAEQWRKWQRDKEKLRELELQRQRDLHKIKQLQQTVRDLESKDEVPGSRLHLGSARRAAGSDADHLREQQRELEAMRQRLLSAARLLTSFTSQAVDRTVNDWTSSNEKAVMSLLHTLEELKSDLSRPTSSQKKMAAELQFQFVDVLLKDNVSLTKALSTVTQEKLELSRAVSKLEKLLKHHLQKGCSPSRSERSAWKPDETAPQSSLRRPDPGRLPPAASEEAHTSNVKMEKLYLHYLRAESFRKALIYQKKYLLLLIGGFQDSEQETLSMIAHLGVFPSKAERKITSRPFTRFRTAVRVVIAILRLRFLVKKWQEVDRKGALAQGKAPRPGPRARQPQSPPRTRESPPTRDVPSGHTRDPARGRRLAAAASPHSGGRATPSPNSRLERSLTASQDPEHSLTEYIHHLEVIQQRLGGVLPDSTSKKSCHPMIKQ
UniProt Q8N4L2, sequence (Q8N4L2 whole entry, looked up): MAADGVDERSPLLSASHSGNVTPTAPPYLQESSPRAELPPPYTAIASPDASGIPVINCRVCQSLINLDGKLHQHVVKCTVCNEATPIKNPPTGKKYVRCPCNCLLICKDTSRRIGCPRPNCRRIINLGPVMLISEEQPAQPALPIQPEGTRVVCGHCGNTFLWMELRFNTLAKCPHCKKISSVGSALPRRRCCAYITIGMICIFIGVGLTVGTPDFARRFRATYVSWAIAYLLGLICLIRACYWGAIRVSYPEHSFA

Compound in the assay: C1COCCN1CCN2C3=CC=CC=C3N=C2NC(=O)C4=CC(=CC=C4)[N+](=O)[O-] [IRAK-1-4 Inhibitor I]
Description: log2 fold change, soluble protein after heating vs DMSO (PISA); higher = thermal stabilisation; K562 cells, 10 uM, 30 min; active = over 0.2 and 3.5 SD of the protein, either way, in both replicates (recomputed). The essentials: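 Quantification of soluble protein used TMTpro 16plex LC-MS/MS, with channel sums equalised. Samples were the supernatant after 21,000xg for 90 min of pooled aliquots from K562 cells (2×10^6 cells/mL) treated with 10 μM compound for 30 min, heated for 3 min over 48°C-58°C, and extracted in PBS with 0.5% NP-40 at 4°C. Values, from duplicates, describe thermal stability against control samples on a log2 fold-change scale.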
For PSMC2 (UniProt P35998), the log2 fold change was -0.024.

Regarding PSMB6 (UniProt P28072), the log2 fold change is -0.007.

In the case of PRKD2 isoform 3 (UniProt Q9BZL6), the log2 fold change was -0.046.

Consider QKI (UniProt Q96PU8), for which the log2 fold change was -0.034.

Turning to PKN1 isoform 2 (UniProt Q16512), the log2 fold change is -0.014.

As to PRPF38B (UniProt Q5VTL8), the log2 fold change was -0.158.

As for PTPN12 (UniProt Q05209), the log2 fold change is -0.011.

On to PDCD6 (UniProt O75340), for which the log2 fold change is 0.021.

For the target PPOX (UniProt P50336), the log2 fold change was 0.095.

For the target POP1 (UniProt Q99575), the log2 fold change is -0.024.

As for PIKFYVE (UniProt Q9Y2I7), the log2 fold change is -0.032.

PPP1R35 (UniProt Q8TAP8): the log2 fold change is -0.055.

Take PSMB4 (UniProt P28070): the log2 fold change is -0.021.

In the case of PLIN2 (UniProt Q99541), the log2 fold change is 0.058.

Consider PCNT (UniProt O95613), for which the log2 fold change was 0.085.

Take PSMD13 (UniProt Q9UNM6): the log2 fold change is -0.048.

For the target PEA15 isoform 2 (UniProt Q15121), the log2 fold change is 0.025.

On to PARG (UniProt Q86W56), for which the log2 fold change is -0.047.

Take PDLIM7 (UniProt Q9NR12): the log2 fold change is 0.017.

With PEX13 (UniProt Q92968), the log2 fold change was 0.053.

Turning to PRKCD (UniProt Q05655), the log2 fold change was 0.043.

On to PSMC5 (UniProt P62195), for which the log2 fold change is -0.038.

As for PCBP1 (UniProt Q15365), the log2 fold change was 0.

For the target POLR3B (UniProt Q9NW08), the log2 fold change is -0.121.

Take PHKG2 (UniProt P15735): the log2 fold change was -0.034.

As for POLR2D (UniProt O15514), the log2 fold change is 0.042.

On to PRKAB1 (UniProt Q9Y478), for which the log2 fold change is 0.015.

In the case of PRKAA1 isoform 2 (UniProt Q13131), the log2 fold change is 0.046.

With PSMC4 (UniProt P43686), the log2 fold change is -0.056.

In the case of PRKAR1A (UniProt P10644), the log2 fold change was -0.068.

With PIK3R1 (UniProt P27986), the log2 fold change is 0.032.

With PHAX (UniProt Q9H814), the log2 fold change is 0.015.

For the target PIP4P2 (UniProt Q8N4L2), the log2 fold change is -0.027.

For the target PLBD1 (UniProt Q6P4A8), the log2 fold change was 0.033.

Take PSMC1 (UniProt P62191): the log2 fold change is -0.053.

Regarding PDE12 (UniProt Q6L8Q7), the log2 fold change is 0.118.

Turning to PARN (UniProt O95453), the log2 fold change is 0.002.

These data come from the supplement of paper PMC10849652.
